Measurements published in ChEMBL document CHEMBL3988442, “University of Dundee, Small-Polar-MMV Screening Library” (2021).
For some of these results: Results with a measured potency or affinity are listed apart.

Columns and labels:
Design in all cases: scale not given: direction of the effect not stated beside the values
[1] = target: Protein translocase subunit SecA (Escherichia coli (strain K12)) (UniProt P10408); experiment: Assay to Identify E. coli SecA ATPase Inhibitors; type: functional; details: 30 µM
Sequence of Protein translocase subunit SecA (Escherichia coli (strain K12)) (P10408 whole entry): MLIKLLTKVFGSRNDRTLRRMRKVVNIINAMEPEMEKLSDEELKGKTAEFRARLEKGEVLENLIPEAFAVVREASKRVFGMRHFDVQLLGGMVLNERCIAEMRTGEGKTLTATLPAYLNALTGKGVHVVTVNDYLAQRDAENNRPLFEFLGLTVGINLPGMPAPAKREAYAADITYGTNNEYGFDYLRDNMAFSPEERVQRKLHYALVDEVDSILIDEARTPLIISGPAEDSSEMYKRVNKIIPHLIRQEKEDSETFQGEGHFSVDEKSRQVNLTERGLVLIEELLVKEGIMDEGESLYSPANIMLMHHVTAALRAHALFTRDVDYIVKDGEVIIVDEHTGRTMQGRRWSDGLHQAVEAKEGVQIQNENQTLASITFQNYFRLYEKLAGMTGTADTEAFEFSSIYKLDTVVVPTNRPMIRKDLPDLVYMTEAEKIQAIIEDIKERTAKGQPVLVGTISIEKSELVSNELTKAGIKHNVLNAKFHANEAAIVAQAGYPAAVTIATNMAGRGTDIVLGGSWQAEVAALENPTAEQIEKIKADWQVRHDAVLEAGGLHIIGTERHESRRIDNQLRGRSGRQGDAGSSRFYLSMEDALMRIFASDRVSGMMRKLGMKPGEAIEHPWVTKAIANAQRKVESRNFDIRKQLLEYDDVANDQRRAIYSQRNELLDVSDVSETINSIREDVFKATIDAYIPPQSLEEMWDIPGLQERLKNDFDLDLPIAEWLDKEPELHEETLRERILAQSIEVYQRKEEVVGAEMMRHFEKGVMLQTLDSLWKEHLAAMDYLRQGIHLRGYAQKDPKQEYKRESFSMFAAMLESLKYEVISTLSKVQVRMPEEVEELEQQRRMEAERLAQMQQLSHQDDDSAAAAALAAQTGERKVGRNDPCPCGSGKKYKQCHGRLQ

[2] = target: T1, Ubiquitin-activating enzyme e1, putative (Leishmania donovani (strain BPK282A1)) (UniProt E9BSI1); experiment: Leishmania donovani Ubiquitin Activating Enzyme (LdE1); type: functional; details: 30 µM
T1 sequence (whole entry): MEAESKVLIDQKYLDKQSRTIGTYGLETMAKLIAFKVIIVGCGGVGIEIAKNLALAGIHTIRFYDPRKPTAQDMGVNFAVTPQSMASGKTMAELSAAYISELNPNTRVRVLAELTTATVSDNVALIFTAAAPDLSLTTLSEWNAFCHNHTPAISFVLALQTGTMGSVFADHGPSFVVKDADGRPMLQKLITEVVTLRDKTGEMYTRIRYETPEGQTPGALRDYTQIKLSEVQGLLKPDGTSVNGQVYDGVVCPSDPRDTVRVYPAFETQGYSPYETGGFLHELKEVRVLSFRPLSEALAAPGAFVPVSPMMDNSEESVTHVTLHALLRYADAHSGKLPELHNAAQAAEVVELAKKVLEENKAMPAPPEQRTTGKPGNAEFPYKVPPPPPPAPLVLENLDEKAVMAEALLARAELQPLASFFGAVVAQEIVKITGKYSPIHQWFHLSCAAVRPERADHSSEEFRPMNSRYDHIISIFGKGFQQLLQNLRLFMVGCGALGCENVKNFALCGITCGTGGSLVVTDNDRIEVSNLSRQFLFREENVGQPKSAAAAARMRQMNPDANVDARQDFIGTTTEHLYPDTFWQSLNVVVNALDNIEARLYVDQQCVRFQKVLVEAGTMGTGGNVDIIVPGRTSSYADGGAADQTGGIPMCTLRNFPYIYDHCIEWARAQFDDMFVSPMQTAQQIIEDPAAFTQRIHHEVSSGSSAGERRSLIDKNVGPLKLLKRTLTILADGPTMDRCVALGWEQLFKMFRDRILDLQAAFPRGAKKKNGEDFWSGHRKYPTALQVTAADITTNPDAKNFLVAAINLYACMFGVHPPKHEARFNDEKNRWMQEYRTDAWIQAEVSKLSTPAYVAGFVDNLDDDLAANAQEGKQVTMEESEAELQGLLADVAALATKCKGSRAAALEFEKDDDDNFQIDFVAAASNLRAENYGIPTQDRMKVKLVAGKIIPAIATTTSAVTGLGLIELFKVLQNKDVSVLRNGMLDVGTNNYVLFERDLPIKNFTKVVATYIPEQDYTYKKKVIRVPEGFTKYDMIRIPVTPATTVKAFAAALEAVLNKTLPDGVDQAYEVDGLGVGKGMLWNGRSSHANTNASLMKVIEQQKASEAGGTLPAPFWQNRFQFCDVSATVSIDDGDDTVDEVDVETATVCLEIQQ

[3] = target: AMP-activated protein kinase, AMPK (Homo sapiens) (UniProt P54646+O43741+P54619+Q9UGJ0+Q9Y478+Q13131+Q9UGI9); experiment: AMP-dependent Kinase enzyme assay. An in vitro enzyme assay that detects ADP turnover that is directly proportional to AMPK activity. This uses naive AMPK that is activated during the assay with MK-8722; type: functional; details: 30 µM
[4] = target: Sialic acid-binding Ig-like lectin 9 (Homo sapiens) (UniProt Q9Y336); experiment: Hs-Siglec9 ALPHAscreen SOP 20170721; details: 10 µM
Sequence of Sialic acid-binding Ig-like lectin 9 (Homo sapiens) (Q9Y336 whole entry): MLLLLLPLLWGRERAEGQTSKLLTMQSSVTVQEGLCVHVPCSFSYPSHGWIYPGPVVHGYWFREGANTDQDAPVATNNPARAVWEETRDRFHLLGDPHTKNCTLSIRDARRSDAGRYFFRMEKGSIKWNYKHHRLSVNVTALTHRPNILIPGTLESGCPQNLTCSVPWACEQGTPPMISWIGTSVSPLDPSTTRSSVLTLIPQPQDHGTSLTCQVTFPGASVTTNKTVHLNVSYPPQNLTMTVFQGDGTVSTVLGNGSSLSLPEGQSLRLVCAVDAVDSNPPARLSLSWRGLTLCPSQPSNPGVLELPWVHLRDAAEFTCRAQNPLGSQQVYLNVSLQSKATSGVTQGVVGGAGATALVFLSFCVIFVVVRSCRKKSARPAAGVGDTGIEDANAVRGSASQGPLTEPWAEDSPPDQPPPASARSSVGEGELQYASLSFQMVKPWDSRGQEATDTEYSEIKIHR

Trypanosoma cruzi = experiment: Trypanosoma cruzi phosphomannomutase and mannose-1-phosphate guanylyltransferase assay; type: functional; details: 10 µM
[5] = target: T2, Arginase-2, mitochondrial (Homo sapiens) (UniProt P78540); experiment: in vitro enzyme assay to detect the production of urea directly proportional to the activity of Arginase II; type: functional; details: 33.3 µM; further: in the data most compounds retested in dose-response had high values
T2 sequence (whole entry): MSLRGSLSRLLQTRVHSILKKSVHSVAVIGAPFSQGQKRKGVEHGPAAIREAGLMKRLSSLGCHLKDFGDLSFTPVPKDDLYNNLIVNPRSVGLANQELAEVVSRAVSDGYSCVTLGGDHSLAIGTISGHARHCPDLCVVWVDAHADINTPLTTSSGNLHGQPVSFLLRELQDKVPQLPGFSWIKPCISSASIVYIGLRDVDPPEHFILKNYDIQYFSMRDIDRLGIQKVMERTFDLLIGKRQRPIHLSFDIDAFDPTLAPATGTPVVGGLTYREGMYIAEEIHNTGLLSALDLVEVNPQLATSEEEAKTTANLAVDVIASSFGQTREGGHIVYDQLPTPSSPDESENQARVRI

[6] = target: T3, Proteasome subunit beta (Trypanosoma cruzi) (UniProt O96673); experiment: Trypanosoma cruzi proteasome chymotrypsin-like activity (TcProtChymo) assay.; further: in the data most compounds retested in dose-response had high values; type: functional; details: 9.37 µM
T3 sequence (whole entry): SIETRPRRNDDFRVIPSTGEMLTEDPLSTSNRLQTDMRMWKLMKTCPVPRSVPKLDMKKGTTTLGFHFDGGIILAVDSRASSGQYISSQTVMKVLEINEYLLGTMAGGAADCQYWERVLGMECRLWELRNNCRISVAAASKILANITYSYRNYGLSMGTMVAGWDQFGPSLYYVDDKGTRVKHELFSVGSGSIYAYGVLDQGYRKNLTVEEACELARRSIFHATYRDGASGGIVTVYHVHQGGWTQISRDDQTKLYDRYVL

Homo sapiens = species: Homo sapiens; experiment: To identify inhibition of the IFN signalling (Jak-Stat) pathway via expression of an eGFP reporter gene under the control of an IFN-stimulated response element (ISRE) containing MxA promoter.; type: functional; details: 30 µM
[7] = target: T4, Tyrosyl-tRNA synthetase, putative (Trypanosoma cruzi (strain CL Brener)) (UniProt Q4DSP6); experiment: Trypanosoma cruzi tyrosyl tRNA synthetase (TcYRS) _High Tyrosine SOP; type: functional; details: 30 µM; further: in the data most compounds retested in dose-response had high values
T4 sequence (whole entry): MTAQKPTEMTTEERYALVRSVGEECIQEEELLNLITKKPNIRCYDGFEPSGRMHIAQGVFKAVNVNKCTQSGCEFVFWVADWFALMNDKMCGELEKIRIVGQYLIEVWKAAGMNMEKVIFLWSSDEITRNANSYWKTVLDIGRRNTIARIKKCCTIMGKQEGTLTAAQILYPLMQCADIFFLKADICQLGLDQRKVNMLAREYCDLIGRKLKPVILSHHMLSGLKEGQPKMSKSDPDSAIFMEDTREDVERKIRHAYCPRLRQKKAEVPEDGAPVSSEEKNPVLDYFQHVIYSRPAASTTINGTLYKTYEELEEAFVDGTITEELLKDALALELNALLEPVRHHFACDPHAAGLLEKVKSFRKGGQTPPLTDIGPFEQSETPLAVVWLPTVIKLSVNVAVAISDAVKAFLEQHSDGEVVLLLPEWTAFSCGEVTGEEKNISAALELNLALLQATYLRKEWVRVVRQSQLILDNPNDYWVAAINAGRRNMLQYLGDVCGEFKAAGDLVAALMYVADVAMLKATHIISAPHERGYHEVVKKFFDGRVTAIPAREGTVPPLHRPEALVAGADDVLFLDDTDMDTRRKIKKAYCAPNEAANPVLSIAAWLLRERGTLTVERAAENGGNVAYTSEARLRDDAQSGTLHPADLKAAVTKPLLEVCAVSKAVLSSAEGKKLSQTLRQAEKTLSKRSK

[8] = target: T4, Tyrosyl-tRNA synthetase, putative (Trypanosoma cruzi (strain CL Brener)); experiment: Trypanosoma cruzi tyrosyl tRNA synthetase (TcYRS) SOP; type: functional; details: 30 µM
[9] = target: Chromo domain-containing protein 1 (Saccharomyces cerevisiae (strain ATCC 204508 / S288c) (Baker's yeast)) (UniProt P32657); experiment: ScCHD-1 Enzyme Inhibition Assay; type: functional; details: 30 µM; further: in the data most compounds retested in dose-response had high values
Sequence of Chromo domain-containing protein 1 (Saccharomyces cerevisiae (strain ATCC 204508 / S288c) (Baker's yeast)) (P32657 whole entry, the tested form may be a part): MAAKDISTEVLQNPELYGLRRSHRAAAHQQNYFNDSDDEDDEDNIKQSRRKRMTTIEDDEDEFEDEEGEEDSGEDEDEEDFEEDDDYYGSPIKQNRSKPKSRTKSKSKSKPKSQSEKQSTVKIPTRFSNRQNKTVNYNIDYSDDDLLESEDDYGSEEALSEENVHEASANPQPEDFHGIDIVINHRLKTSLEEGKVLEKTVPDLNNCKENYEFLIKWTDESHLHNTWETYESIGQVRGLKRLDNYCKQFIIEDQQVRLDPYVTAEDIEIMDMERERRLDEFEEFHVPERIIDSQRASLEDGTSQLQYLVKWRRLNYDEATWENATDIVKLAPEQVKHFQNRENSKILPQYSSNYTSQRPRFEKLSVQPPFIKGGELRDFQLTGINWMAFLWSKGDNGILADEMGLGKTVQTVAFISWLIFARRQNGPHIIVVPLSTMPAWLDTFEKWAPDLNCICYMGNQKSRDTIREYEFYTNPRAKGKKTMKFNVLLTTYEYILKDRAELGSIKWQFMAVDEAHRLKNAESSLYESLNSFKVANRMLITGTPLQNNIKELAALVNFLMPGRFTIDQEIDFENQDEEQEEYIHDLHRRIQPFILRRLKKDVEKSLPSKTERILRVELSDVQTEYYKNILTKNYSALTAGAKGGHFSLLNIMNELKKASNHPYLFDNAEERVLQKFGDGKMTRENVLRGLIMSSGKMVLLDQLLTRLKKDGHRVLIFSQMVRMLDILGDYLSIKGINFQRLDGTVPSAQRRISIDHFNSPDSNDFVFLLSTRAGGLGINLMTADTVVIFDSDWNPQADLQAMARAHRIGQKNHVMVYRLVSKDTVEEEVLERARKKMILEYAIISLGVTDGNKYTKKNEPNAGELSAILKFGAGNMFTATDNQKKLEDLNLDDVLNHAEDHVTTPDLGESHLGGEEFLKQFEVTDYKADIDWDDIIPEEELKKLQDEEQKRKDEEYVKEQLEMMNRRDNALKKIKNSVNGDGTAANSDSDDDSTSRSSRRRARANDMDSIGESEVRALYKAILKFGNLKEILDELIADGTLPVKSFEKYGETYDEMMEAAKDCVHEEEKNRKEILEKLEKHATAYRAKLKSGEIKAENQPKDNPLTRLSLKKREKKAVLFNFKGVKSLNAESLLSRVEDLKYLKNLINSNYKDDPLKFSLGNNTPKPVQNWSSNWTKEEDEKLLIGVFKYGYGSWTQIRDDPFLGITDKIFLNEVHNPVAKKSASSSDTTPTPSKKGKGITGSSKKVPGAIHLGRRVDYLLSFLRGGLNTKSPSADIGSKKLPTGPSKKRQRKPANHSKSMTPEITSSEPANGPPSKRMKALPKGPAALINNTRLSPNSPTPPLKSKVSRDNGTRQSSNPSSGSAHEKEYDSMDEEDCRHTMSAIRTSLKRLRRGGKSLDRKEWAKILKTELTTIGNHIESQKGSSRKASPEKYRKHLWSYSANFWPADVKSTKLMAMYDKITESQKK

Cc1nc(CN2CCOCC3(CCN(c4cccnc4)CC3)C2)cs1
Percent Effect [1]: -4.45% | Percent Effect [2]: 5.41% | Percent Effect [3]: 0.402% | Percent Effect [4]: -0.618% | Percent Effect (Trypanosoma cruzi): -2.34% | Percent Effect [5]: 2.08% | Percent Effect [6]: 14.4% | Percent Effect (Homo sapiens): 4.77% | Percent Effect [7]: 3.96% | Percent Effect [8]: 11% | Percent Effect [9]: 3.31%

O=S(=O)(C1CC1)N1CCOCC2(CCN(c3ccccn3)C2)C1 (stereo unspecified)
Percent Effect [1]: -6.13% | Percent Effect [2]: 1.33% | Percent Effect [3]: 15.1% | Percent Effect [4]: -7.58% | Percent Effect (Trypanosoma cruzi): -5.7% | Percent Effect [5]: -6.51% | Percent Effect [6]: 7.21% | Percent Effect (Homo sapiens): 3.01% | Percent Effect [7]: -6.35% | Percent Effect [8]: -5.13% | Percent Effect [9]: -5.08%

Cc1nc(C)n(CC2CCCCN2CC(=O)NC2CCOCC2)n1 (stereo unspecified)
Percent Effect [1]: -5.64% | Percent Effect [2]: 18.2% | Percent Effect [3]: 6.87% | Percent Effect [4]: 5.39% | Percent Effect (Trypanosoma cruzi): 6.37% | Percent Effect [5]: -6.05% | Percent Effect [6]: 5.07% | Percent Effect (Homo sapiens): -0.818% | Percent Effect [7]: 3.88% | Percent Effect [8]: 19.5% | Percent Effect [9]: -7.41%

O=C(C[C@@H]1COC[C@H]2CN(Cc3ccncc3)C[C@@H]12)N1CCOCC1
Percent Effect [1]: -1.31% | Percent Effect [2]: 12% | Percent Effect [3]: -1.49% | Percent Effect [4]: 2.73% | Percent Effect (Trypanosoma cruzi): -6.88% | Percent Effect [5]: -17.4% | Percent Effect [6]: 10.5% | Percent Effect (Homo sapiens): -2.62% | Percent Effect [7]: 0% | Percent Effect [8]: 2.56% | Percent Effect [9]: -5.74%

Cc1noc(C)c1CN1CCN(CC2CC2)c2ncccc2C1
Percent Effect [1]: -0.988% | Percent Effect [2]: 5.33% | Percent Effect [3]: -0.194% | Percent Effect [4]: -3.6% | Percent Effect (Trypanosoma cruzi): -5.71% | Percent Effect [5]: 3.5% | Percent Effect [6]: 4.49% | Percent Effect (Homo sapiens): 23% | Percent Effect [7]: 4.25% | Percent Effect [8]: 8.97% | Percent Effect [9]: -3.22%

CN(C)C(C(=O)N1CCCC1)c1ccccc1F (stereo unspecified)
Percent Effect [1]: -2.84% | Percent Effect [2]: 1.39% | Percent Effect [3]: 3.5% | Percent Effect [4]: -3.25% | Percent Effect (Trypanosoma cruzi): -5.54% | Percent Effect [5]: 5.3% | Percent Effect [6]: 4.74% | Percent Effect (Homo sapiens): -1.68% | Percent Effect [7]: 3.16% | Percent Effect [8]: 2.56% | Percent Effect [9]: -0.0422%

COc1cccc(S(=O)(=O)CCN2CCCCC2)c1
Percent Effect [1]: -3.72% | Percent Effect [2]: 8% | Percent Effect [3]: -7.74% | Percent Effect [4]: 6.82% | Percent Effect (Trypanosoma cruzi): -5.94% | Percent Effect [5]: 1.56% | Percent Effect [6]: 22% | Percent Effect (Homo sapiens): 20% | Percent Effect [7]: 2.73% | Percent Effect [8]: 8.64% | Percent Effect [9]: -9.16%

Cn1ccc(CN2CCC(CO)CC2)cc1=O
Percent Effect [1]: -3.9% | Percent Effect [2]: -1.27% | Percent Effect [3]: 2.26% | Percent Effect [4]: 0.971% | Percent Effect (Trypanosoma cruzi): -4.41% | Percent Effect [5]: 2.8% | Percent Effect [6]: 1.03% | Percent Effect (Homo sapiens): 26.1% | Percent Effect [7]: -2.08% | Percent Effect [8]: 10.1% | Percent Effect [9]: -1.56%

Cc1ccc(-c2nc(CN3CCc4nn(C)c(=O)cc4C3)co2)cc1
Percent Effect [1]: -3.32% | Percent Effect [2]: 35.1% | Percent Effect [3]: -173% | Percent Effect [4]: 1.71% | Percent Effect (Trypanosoma cruzi): -2.74% | Percent Effect [5]: 1.2% | Percent Effect [6]: 17.1% | Percent Effect (Homo sapiens): 11.3% | Percent Effect [7]: 3.45% | Percent Effect [8]: 13.6% | Percent Effect [9]: -6.66%

CC(NC(=O)CCCOc1ccccc1)c1nnc2n1CCCCC2 (stereo unspecified)
Percent Effect [1]: -4.14% | Percent Effect [2]: 13.5% | Percent Effect [3]: -5.88% | Percent Effect [4]: -2.77% | Percent Effect (Trypanosoma cruzi): 0.0943% | Percent Effect [5]: -5.21% | Percent Effect [6]: 11.3% | Percent Effect (Homo sapiens): 16.3% | Percent Effect [7]: 5.42% | Percent Effect [8]: 13.6% | Percent Effect [9]: -4.16%

COc1cccc2c1OCC(NC(=O)NC1CCN(C3CC3)CC1)C2 (stereo unspecified)
Percent Effect [1]: -3.95% | Percent Effect [2]: 0% | Percent Effect [3]: 4.77% | Percent Effect [4]: 0.911% | Percent Effect (Trypanosoma cruzi): 4.77% | Percent Effect [5]: 0% | Percent Effect [6]: 10.6% | Percent Effect (Homo sapiens): 3.27% | Percent Effect [7]: 6.38% | Percent Effect [8]: 7.79% | Percent Effect [9]: -0.292%
